# Several values for one entry are separate records, joined by “and”; a condition that tells them apart may be missing. Equal values may be shown once. Records with an inconclusive call do not appear. Values without a mark were called inactive. Activity calls are given as the source filed them. Calls come from the whole dose curve; as a rule, active = well fitted cell-killing curve with a large enough effect in the repeat runs; inconclusive = weak or mixed curves, or effect the other way; inactive = flat fitted curve, though single readings scatter.
# Assay: cAMP Responsive Elements (CRE) small molecule antagonists, cell-based qHTS assay: qHTS cell viability counter screen (AID 2060913); note: nearly all actives have a fitted effect of over 40% in size
# Settings: CRE-bla HEK293T viability, CellTiter-Glo luminescence, 5 h; series mostly up to 92.4 µM; viability change, negative = cytotoxic: at the top concentration
# Method in brief: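 Cytotoxicity counter screen multiplexed with the CRE-bla antagonist read: HEK293T cells in DMEM with dialyzed FBS and 25 mM HEPES were treated 3 hrs under 0.25 uM final NKH477, then viability measured by CellTiter-Glo luminescence.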
# % is set by controls: 0 for no effect and ±100 for the full control effect; potency is the fitted concentration of half-maximal effect.
Structure (SMILES),"viability change, negative = cytotoxic",Potency
Cc1ncc(CNC(=O)N(CCCl)N=O)c(N)n1,-5.65% [at 42.5 µM],
CCCC1COC(Cn2cncn2)(c2ccc(Cl)cc2Cl)O1 (stereo not given),-17.7%,
CN,-15%,
OC[P+](CO)(CO)CO,,inactive
CCC(C)(C)c1ccc(O)c(C(C)(C)CC)c1,,27.3 µM (active)
C[N+]1(C)CCCCC1,4.97%,
CC1(C)COP(Oc2ccccc2)OC1,4.35%,
ClC(Cl)c1ccccc1,,inactive
ClC1(Cl)C2(Cl)C3(Cl)C4(Cl)C(Cl)(Cl)C5(Cl)C3(Cl)C1(Cl)C5(Cl)C24Cl (stereo not given),8.62%,
CCCCON=O,-11.2%,
CNC(=O)CSP(=S)(OC)OC,,inactive
CN(C)CCc1c[nH]c2ccc(O)cc12,-2.57%,
CCC(=O)O[C@H]1CC[C@H]2[C@@H]3CCC4=CC(=O)CC[C@]4(C)[C@H]3CC[C@]12C,-8.08% [at 42.5 µM],
CCOP(=O)(SC(C)CC)N1CCSC1=O (stereo not given),2.5%,
Cc1cc(Cl)ccc1O[C@H](C)C(=O)O,-0.641%,
CC(C)Nc1nc(Cl)nc(NC(C)C)n1,,inactive
CCCCCCCCCCCCCCCC[n+]1ccccc1,,57 µM (active) and 54.5 µM (active) and 56.2 µM (active)
O=[N+]([O-])C(Br)(CO)CO,-1.38%,
[O]=[Cd],8.31%,
NC(=O)c1cc([N+](=O)[O-])cc([N+](=O)[O-])c1,0.273% [at 42.5 µM],

Structure (SMILES),"viability change, negative = cytotoxic",Potency
N#CC(Br)(Br)C(N)=O,-15.1%,
CSc1nc(N=[N+]=[N-])nc(NC(C)C)n1,-1.09%,
O=C1NCN(c2ccccc2)C12CCN(CC1COc3ccccc3O1)CC2 (stereo not given),-18.9% [at 42.5 µM],
CCN[C@@H](C)Cc1ccccc1,-0.8%,
Brc1c(Br)c(Br)c(Oc2c(Br)c(Br)c(Br)c(Br)c2Br)c(Br)c1Br,-10% [at 18.9 µM],
CC(=O)[O-].CC(=O)[O-].[Hg+2],,8.63 µM (active)
CCCCOCC1CO1 (stereo not given),,inactive
O=S(=O)(Cl)c1ccccc1,0.933%,
O=c1[nH]c2ccccc2n1C1CCNCC1,20.4% [at 42.5 µM],
COC(=O)Nc1nc2ccccc2[nH]1,,inactive
CC(C)(C1CCC(O)CC1)C1CCC(O)CC1 (stereo not given),0.0856%,
CCO[C@H]1O[C@@H]2OC3(C)CC[C@H]4[C@H](C)CC[C@@H]([C@H]1C)[C@@]24OO3,-0.238% [at 42.5 µM],
CCc1cnc(C2=NC(C)(C(C)C)C(=O)N2)c(C(=O)O)c1 (stereo not given),,inactive
CC(C)Nc1ccc(Nc2ccccc2)cc1,,50.8 µM (active)
O=C(O)COc1ccc(Cl)cc1,6.41%,
O=C(O)c1c(Cl)ccc2cc(Cl)cnc12,-1.64%,
CCOC(=O)NC(C)(C)Cc1ccc(Cl)cc1,-2.5% [at 42.5 µM],
NC(=O)CS(=O)C(c1ccccc1)c1ccccc1 (stereo not given),-0.348% [at 42.5 µM],
N#Cc1c[nH]cc1-c1cccc2c1OC(F)(F)O2,-4.03%,
COc1cc(OC)nc(NC(=O)NS(=O)(=O)c2ncccc2OCC(F)(F)F)n1,-5.34%,

# Assay: cAMP Responsive Elements (CRE) small molecule agonists, cell-based qHTS assay: qHTS cell viability counter screen (AID 2060914); note: nearly all actives have a fitted effect of over 50% in size
# Settings: CRE-bla HEK293T viability, CellTiter-Glo luminescence, 5 h; series mostly up to 92.4 µM; activity change, negative = cytotoxicity: at the top concentration
# Method in brief: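 Luminescence read-out (CellTiter-Glo, 30 min RT) of ATP-based viability in CRE-bla HEK 293T cells, run in the same wells as the β-lactamase reporter assay after 3 h compound treatment at 37 °C.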
Structure (SMILES),"activity change, negative = cytotoxicity",Potency
Cc1ncc(CNC(=O)N(CCCl)N=O)c(N)n1,7.3% [at 42.5 µM],
CCCC1COC(Cn2cncn2)(c2ccc(Cl)cc2Cl)O1 (stereo not given),-13.2%,
CN,6.15%,
OC[P+](CO)(CO)CO,,inactive
CCC(C)(C)c1ccc(O)c(C(C)(C)CC)c1,,30.3 µM (active) and 24.3 µM (active)
C[N+]1(C)CCCCC1,1.31%,
CC1(C)COP(Oc2ccccc2)OC1,-1%,
ClC(Cl)c1ccccc1,,inactive
ClC1(Cl)C2(Cl)C3(Cl)C4(Cl)C(Cl)(Cl)C5(Cl)C3(Cl)C1(Cl)C5(Cl)C24Cl (stereo not given),0.535%,
CCCCON=O,-18.4%,
CNC(=O)CSP(=S)(OC)OC,,inactive
CN(C)CCc1c[nH]c2ccc(O)cc12,-0.611%,
CCC(=O)O[C@H]1CC[C@H]2[C@@H]3CCC4=CC(=O)CC[C@]4(C)[C@H]3CC[C@]12C,-2.25% [at 42.5 µM],
CCOP(=O)(SC(C)CC)N1CCSC1=O (stereo not given),11.3%,
Cc1cc(Cl)ccc1O[C@H](C)C(=O)O,-6.03%,
CC(C)Nc1nc(Cl)nc(NC(C)C)n1,,inactive
CCCCCCCCCCCCCCCC[n+]1ccccc1,,47.9 µM (active) [middle of 4 runs]
O=[N+]([O-])C(Br)(CO)CO,16.2%,
[O]=[Cd],-13.7%,
NC(=O)c1cc([N+](=O)[O-])cc([N+](=O)[O-])c1,-3.39% [at 42.5 µM],

Structure (SMILES),"activity change, negative = cytotoxicity",Potency
N#CC(Br)(Br)C(N)=O,-3.63%,
CSc1nc(N=[N+]=[N-])nc(NC(C)C)n1,0.376%,
O=C1NCN(c2ccccc2)C12CCN(CC1COc3ccccc3O1)CC2 (stereo not given),-11.2% [at 42.5 µM],
CCN[C@@H](C)Cc1ccccc1,-4.14%,
Brc1c(Br)c(Br)c(Oc2c(Br)c(Br)c(Br)c(Br)c2Br)c(Br)c1Br,4.51% [at 18.9 µM],
CC(=O)[O-].CC(=O)[O-].[Hg+2],,10.9 µM (active)
CCCCOCC1CO1 (stereo not given),,inactive
O=S(=O)(Cl)c1ccccc1,-1.11%,
O=c1[nH]c2ccccc2n1C1CCNCC1,,0.266 µM (active)
COC(=O)Nc1nc2ccccc2[nH]1,,inactive
CC(C)(C1CCC(O)CC1)C1CCC(O)CC1 (stereo not given),-2.84%,
CCO[C@H]1O[C@@H]2OC3(C)CC[C@H]4[C@H](C)CC[C@@H]([C@H]1C)[C@@]24OO3,-6.44% [at 42.5 µM],
CCc1cnc(C2=NC(C)(C(C)C)C(=O)N2)c(C(=O)O)c1 (stereo not given),,inactive
CC(C)Nc1ccc(Nc2ccccc2)cc1,-13.9%,
O=C(O)COc1ccc(Cl)cc1,-0.199%,
O=C(O)c1c(Cl)ccc2cc(Cl)cnc12,17%,
CCOC(=O)NC(C)(C)Cc1ccc(Cl)cc1,8.64% [at 42.5 µM],
NC(=O)CS(=O)C(c1ccccc1)c1ccccc1 (stereo not given),-6.92% [at 42.5 µM],
N#Cc1c[nH]cc1-c1cccc2c1OC(F)(F)O2,-7.73%,
COc1cc(OC)nc(NC(=O)NS(=O)(=O)c2ncccc2OCC(F)(F)F)n1,0.864%,

# Reference: PubChem BioAssay (Tox21)
